Assay outcomes (PubChem BioAssay)
Compounds with a hit are over-represented: about 28% of the library has one in this group of screens.
CYP2C19 inhib: blocks human cytochrome P450 2C19; P33261; CYP2C19 Supersomes, luciferin-H EGE luminescence, 30 min; inhibition, % at 5 µM; 96,000 tested, 21% active; AID 778;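 active = CYP2C19 inhibition above a set limit at 5 µM in the primary screen, cut at about 50% in these data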;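 note: plate controls were negative control wells for no effect and 2.5 mM tranylcypromine positive control for full effect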
CYP2C9 activ: increases human cytochrome P450 2C9 activity. recombinant CYP2C9, luciferin-H conversion, luminescence; hits give high values; factor 1 = untreated enzyme, 0 = blocked. 96,000 tested, 1.4% active. P11712. activation factor at 5 µM;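 active = activation factor of 2 or more for CYP2C9 at a 5 µM dose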;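 note: 0 = sulfaphenazole-blocked wells and 1 = vehicle-only wells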
PTK2B oligo ant: Pyk2 (human) oligomerization antagonism. z-score (the deposit names both 25 µM and 10 µM). Q293 cells, Pyk2 FERM NanoBiT luminescence; hits give low values. 99,000 tested, 0.83% active. Q14289. AID 1347419;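 active = Z-score of -3 or lower, scaled per plate to the spread of control and sample wells; inactive = z-score above -3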;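 note: negative z-score means lost luminescence so less FERM oligomerization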
Target sequence (Q14289 whole entry, looked up): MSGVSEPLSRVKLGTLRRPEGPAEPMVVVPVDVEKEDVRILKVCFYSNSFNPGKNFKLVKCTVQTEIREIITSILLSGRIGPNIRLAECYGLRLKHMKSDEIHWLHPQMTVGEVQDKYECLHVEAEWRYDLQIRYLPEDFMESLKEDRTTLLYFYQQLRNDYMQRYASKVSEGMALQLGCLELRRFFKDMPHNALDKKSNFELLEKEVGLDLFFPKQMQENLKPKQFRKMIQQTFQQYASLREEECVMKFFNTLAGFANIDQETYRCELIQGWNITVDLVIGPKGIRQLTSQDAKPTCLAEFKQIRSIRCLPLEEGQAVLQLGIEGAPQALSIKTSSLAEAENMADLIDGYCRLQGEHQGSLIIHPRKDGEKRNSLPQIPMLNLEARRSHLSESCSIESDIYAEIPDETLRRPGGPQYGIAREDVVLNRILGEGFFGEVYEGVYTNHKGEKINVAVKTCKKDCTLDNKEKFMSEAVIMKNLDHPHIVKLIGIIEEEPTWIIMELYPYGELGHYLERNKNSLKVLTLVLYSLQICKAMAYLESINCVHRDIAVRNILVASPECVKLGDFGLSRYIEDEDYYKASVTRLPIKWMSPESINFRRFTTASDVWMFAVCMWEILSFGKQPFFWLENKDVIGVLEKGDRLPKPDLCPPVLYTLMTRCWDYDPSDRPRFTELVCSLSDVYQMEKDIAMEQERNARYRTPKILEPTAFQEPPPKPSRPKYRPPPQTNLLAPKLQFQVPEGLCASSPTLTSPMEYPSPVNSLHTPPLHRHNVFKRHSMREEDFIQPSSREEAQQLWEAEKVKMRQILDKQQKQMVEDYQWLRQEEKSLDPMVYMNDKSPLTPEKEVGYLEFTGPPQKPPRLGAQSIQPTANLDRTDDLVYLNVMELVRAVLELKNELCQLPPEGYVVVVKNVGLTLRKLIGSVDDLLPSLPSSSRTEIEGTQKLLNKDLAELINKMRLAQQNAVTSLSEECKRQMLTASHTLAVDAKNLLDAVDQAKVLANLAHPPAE
CYP2C9 inhib: blocks human cytochrome P450 2C9 | P11712 | CYP2C9 Supersomes, luciferin-H conversion, luminescence | inhibition, % at 5 µM | 96,000 tested, 20% active;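 active = blocking of liver enzyme CYP2C9 beyond about 50% at 5 µM, limit read from the data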
CYP2C19 activ: increases human CYP2C19 enzyme activity; recombinant CYP2C19, luciferin-H EGE luminescence; hits give high values; 0 = fully inhibited enzyme, 1 = untreated enzyme; activation factor at 5 µM; 96,000 tested, under 10 active;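 active = activation factor of at least 2 at 5 µM in the primary screen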;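 note: 0 = wells with 2.5 mM tranylcypromine and 1 = vehicle-only wells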
Active calls of the source: *; x = no result shown.

SMILES	CYP2C19 inhib	CYP2C9 activ	PTK2B oligo ant	CYP2C9 inhib	CYP2C19 activ
Cn1c(CSc2nc3ccccc3s2)nnc1SCC(=O)NCc1cccnc1	x	x	0.4	x	x
CCC(=O)N1CCc2cc(S(=O)(=O)NC(C(=O)NCc3ccc(C)cc3)C(C)C)ccc21 (stereo not drawn)	-8	1	0.05	1	1.1
CCCOc1ccc(OCCSc2nnc(N)s2)cc1	11	0.9	x	15	0.9
COC(=O)c1ccccc1NC(=O)C1COc2ccccc2O1 (stereo not drawn)	90*	1.3	-1.2	-32	0.1
Cc1nc2ncnn2c(N2CCN(c3cccc(C(F)(F)F)c3)CC2)c1C	64*	0.6	0.08	44	0.4
CCOC(=O)C1CCN(C(=O)CSc2cc(=O)n(CC)c3ccccc23)CC1	60*	0.8	1.4	20	0.4
CCSc1nc(N2CCCCC2)c2c(c1C#N)CCCC2	69*	0.1	-0.73	93*	0.3
CN1C(=O)C(O)(CC(=O)c2ccccn2)c2cc(Br)ccc21 (stereo not drawn)	67*	0.9	-0.31	6	0.3
Cc1ccc(Cl)cc1N(Cc1ccc(C(=O)NCc2cccnc2)cc1)S(=O)(=O)c1ccccc1	36	0.4	0.47	58*	0.6
c1cc2c(cc1C1=Nn3c(nnc3C3CCCCC3)SC1)OCO2	9	0.6	-1.6	37	0.9
O=S(=O)(Nc1cccnc1)c1ccc(Cl)c(C(F)(F)F)c1	72*	0.4	-1.4	57*	0.3
Cn1c(SCC(=O)c2ccccc2)nnc1-c1cnccn1	40	0.9	0.14	8	0.6
O=C(CN(Cc1ccccc1)S(=O)(=O)c1ccc(F)cc1)NCCC1=CCCCC1	19	0.5	0.09	46	0.8
CCOC(=O)c1nn(-c2ccccc2C)c(=O)c(C#N)c1C	65*	0.9	0.38	8	0.4
O=C(Cc1cccs1)N(c1ccccc1)C1C=CS(=O)(=O)C1 (stereo not drawn)	31	1	0.46	1	0.7
Cc1cc(NC(=O)CSc2nc3ccccc3c(=O)n2Cc2ccc(F)cc2)no1	4	0.9	0.04	11	1
O=S(=O)(Nc1ccc2c(c1)OCCO2)c1cccc2cccnc12	40	1.7	-0.82	-72	0.6
O=C(CCc1ccc(S(=O)(=O)NC2CCCCC2)cc1)NCc1ccc(Cl)cc1	21	0.6	0.2	44	0.8
O=C(/C=C/c1ccccc1)NCCSc1ccc(Cl)cc1	15	1.5	1.8	-53	0.9
COc1ccc(-n2nnc3c(=O)n(Cc4cccc(C)c4)cnc32)cc1	24	0.4	1.1	56*	0.8
CC1CCCC(C)N1C(=O)CSc1nnc(NC(=O)c2cccs2)s1 (stereo not drawn)	9	0.7	0.13	25	0.9
COc1ccc2cc3cc(C(=O)NCc4ccc5c(c4)OCO5)oc3nc2c1	35	0.4	0.71	64*	0.6
CC1CC(C)CN(c2ncc3c(n2)CC(c2ccccc2)CC3=O)C1 (stereo not drawn)	74*	0.1	0.46	90*	0.3
CSCC[C@H](NC(=O)C1CCN(S(=O)(=O)c2ccc(C)cc2)CC1)C(=O)NCc1ccco1	-6	1	0.25	-1	1.1
Cc1ccc(-c2ccc(=O)n(CC(=O)N3CCN(c4cccc(C)c4)C(C)C3)n2)cc1 (stereo not drawn)	27	0.8	0.18	19	0.7
SMILES	CYP2C19 inhib	CYP2C9 activ	PTK2B oligo ant	CYP2C9 inhib	CYP2C19 activ
CC(NC(=O)c1ccccc1)C(c1cccs1)N1CCOCC1 (stereo not drawn)	57*	0.6	x	45	0.4
Cc1ccc2nsnc2c1S(=O)(=O)Nc1cccc2nsnc12	23	0.1	-1.6	90*	0.8
Cc1cccc2cc(C#N)c(SCC(=O)N3CCC(C)CC3)nc12	35	0.4	-2.5	59*	0.6
COc1cc(C(=O)NCc2cccc3ccccc23)cc(Cl)c1OC	62*	1.3	-1.2	-30	0.4
N#CC1=C(N)NC(SCC(=O)Nc2ccccc2)=C(C#N)C12CCCC2	99*	0.1	-0.32	95*	0
COc1ccc(C)cc1-n1nnnc1SCC(=O)c1ccc2c(c1)OCCO2	-3	1.2	-1.1	-17	1
O=C(Nc1ccc2nccnc2c1)c1cnccn1	51*	1	1.1	2	0.5
CC(C)Nc1nnc(SCC(=O)Nc2ccc(F)cc2)s1	91*	0.3	-0.11	70*	0.1
O=C(NCc1ccc2c(c1)OCO2)c1ccc2c(c1)OCCO2	88*	0.2	0.55	78*	0.1
CCN(c1ccc(NC(=O)COC(=O)CCC(=O)c2ccc(F)cc2)cc1)C(C)C	63*	0.8	-0.03	23	0.4
COC(=O)CSc1nnc(-c2ccncc2)n1N	25	0.9	0.41	7	0.7
N#Cc1nc(-c2ccco2)oc1N1CCN(c2ccccc2)CC1	40	0.8	-0.03	19	0.6
C=C(C)Cn1c(NCCOC)nc2c1c(=O)[nH]c(=O)n2C	x	x	0.66	x	x
COc1cc(-c2nnc3sc(Cc4ccccc4)nn23)cc(OC)c1OC	43	0.5	-1.2	52*	0.6
COC(=O)C1=C(N)Oc2cc(C)n(Cc3ccco3)c(=O)c2C1c1cccc(Cl)c1 (stereo not drawn)	34	0.4	-2.9	56*	0.7
COc1ccc(NC(=O)C(C)N(c2ccc(C)cc2)S(C)(=O)=O)cc1 (stereo not drawn)	90*	0.3	0.31	74*	0.1
COc1cccc(C2C3=C(CCCC3=O)Nc3nc(-c4cc(OC)c(OC)c(OC)c4)nn32)c1 (stereo not drawn)	62*	0.5	0.83	50	0.4
CCOC(=O)c1ccccc1NC(=O)CN(c1ccccc1C)S(C)(=O)=O	96*	0.2	-0.61	78*	0
CCOC(=O)N1CCC(NC(=O)Cn2ncc3c4ccccc4n(C)c3c2=O)CC1	x	x	1.1	x	x
CC1CCCN(C(=O)CSCC(=O)N=c2sc3ccccc3n2C)C1 (stereo not drawn)	99*	0.8	0.99	21	0
CCc1nnc(NC(=O)c2ccc(S(=O)(=O)N(CCOC)CCOC)cc2)s1	1	2*	x	-102	1
Cc1ccc(S(=O)(=O)N2c3ccccc3OCC2c2ccccc2)cc1 (stereo not drawn)	x	x	-0.93	x	x
C=CCC(C#Cc1ccccc1)[N+](C)(C)CC=C (stereo not drawn)	2	1.1	0.24	-13	1
CCCC(=O)NC(Nc1ccc(S(=O)(=O)Nc2ncccn2)cc1)(C(=O)OCC)C(F)(F)F (stereo not drawn)	-3	0.9	0.25	14	1
COc1ccc(CCNS(=O)(=O)c2cccc(C(=O)O)c2)cc1OC	6	0.9	-0.06	10	0.9
